Experimental data published in the supplement of paper PMC11402862.

Test system: PPARalpha LBD (GAL4 fusion)
Experiment: luciferase reporter transactivation, fold of solvent control; higher = stronger receptor activation
Settings: HEK293T, exposure time: 24 h
Method: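 HEK293T cells were transiently transfected with a GAL4-DBD fused to the ligand-binding domain of a human nuclear receptor (PPARα, PPARγ, PPARδ, FXR, LXRα, PXR, RARα or CAR), the GAL4-(UAS)5-TK firefly luciferase reporter and a Renilla luciferase normalisation plasmid. Cells were exposed to compound for 24 h in 0.5% DMSO. Firefly/Renilla luciferase was expressed as fold of the solvent control (=1). Values are the mean of 2-3 biological replicates; receptor agonists were used as positive controls.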

Row | SMILES | luciferase reporter transactivation (concentration: 1 µM) | luciferase reporter transactivation (concentration: 5 µM) | luciferase reporter transactivation (concentration: 10 µM) | luciferase reporter transactivation (concentration: 25 µM) | luciferase reporter transactivation (concentration: 50 µM) | luciferase reporter transactivation (concentration: 100 µM) | luciferase reporter transactivation (concentration: 250 µM) | luciferase reporter transactivation (concentration: 500 µM) | luciferase reporter transactivation (concentration: 2.5 µM)
1 | O=C(O)C(F)(F)C(F)(F)F [perfluoropropanoic acid] | 1.08 | 1.01 | 1.07 | 1.03 | 1.12 | 1.78 | 1.42 | 1.98 | –
2 | NS(=O)(=O)C(F)(F)C(F)(F)C(F)(F)C(F)(F)C(F)(F)C(F)(F)C(F)(F)C(F)(F)F [perfluorooctane sulfonamide] | 0.788 | 0.904 | 0.796 | – | – | 1.2 | – | – | 0.548
